D1 allo mod – D1 CRE-luciferase signal change, two-sided – cell-based, HEK293 D1, dopamine EC30, D1 allosteric modulator project, primary screen. D(1A) dopamine receptor (Homo sapiens), P21728. dopamine EC30 potentiation; actives deviate in either direction. B-score at 10 µM. 5.9% of 58,000 active. AID 641, 2007;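 active means luminescence count or its row- and column-corrected plate score outside the 99.7% band of the plate's sample wells, on either side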
Target sequence (P21728 whole entry, looked up): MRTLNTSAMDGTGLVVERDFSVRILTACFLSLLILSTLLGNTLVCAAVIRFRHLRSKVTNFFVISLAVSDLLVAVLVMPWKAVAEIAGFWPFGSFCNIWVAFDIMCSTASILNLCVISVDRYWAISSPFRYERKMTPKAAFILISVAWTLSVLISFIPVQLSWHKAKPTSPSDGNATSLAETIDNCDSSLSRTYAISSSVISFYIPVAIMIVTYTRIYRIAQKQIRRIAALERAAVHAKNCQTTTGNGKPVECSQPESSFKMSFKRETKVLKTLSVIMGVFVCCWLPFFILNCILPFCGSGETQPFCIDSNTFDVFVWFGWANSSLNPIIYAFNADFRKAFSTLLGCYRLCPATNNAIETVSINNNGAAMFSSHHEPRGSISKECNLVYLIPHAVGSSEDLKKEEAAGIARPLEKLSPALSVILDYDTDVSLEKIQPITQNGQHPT
FXIa inh mix – FXIa protease inhibitors in compound pools, primary screen, biochemical, 10-compound mixtures. purified FXIa, fluorogenic substrate, pooled mixtures. inhibition, % at 5 µM. 0.19% of 62,000 active. AID 680, 2007;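 further: each value is inhibition by a whole ten-compound pool holding the compound; 0% = enzyme with no mixture and 100% = wells lacking enzyme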
M1 ag – M1 muscarinic receptor agonists, primary screen, CHO-M1 cells, Fluo-4 calcium, agonist mode | Muscarinic acetylcholine receptor M1 | B-score at 10 µM | 3% of 64,000 active | Fluo-4 calcium fluorescence; stronger effect = higher value;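 active means fluorescence rise, raw or as B-score row- and column-corrected plate score, outside the 99.7% band of its plate's samples, either direction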
hDAT+cocaine – changed hDAT dopamine uptake under cocaine IC80, either direction, primary screen, cocaine antagonist project, cell-based, LLC-PK1 hDAT, [14C]-dopamine uptake, MLSMR | 1.3% of 110,000 active | LLC-PK1 hDAT cells, [14C]-dopamine uptake with cocaine IC80; actives deviate in either direction | Sodium-dependent dopamine transporter (Homo sapiens), Q01959 | B-score at 10 µM;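 active means Z score or B-score, a plate-position-corrected score, falls beyond the plate's 99.7% confidence bounds, in either direction; inactive means both scores lie inside the 99.7% bounds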;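 further: scored against the spread of the other compound wells on the same plate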
FXIIa inh mix – human factor XIIa inhibitors, primary screen, biochemical, pooled compound mixtures, fluorogenic substrate | purified FXIIa | inhibition, % at 5 µM | 0.2% of 62,000 active;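 further: 0% = enzyme without compound and 100% = no enzyme blank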
M1 antag – antagonists of rat M1 muscarinic receptor | Muscarinic acetylcholine receptor M1 (Rattus norvegicus), P08482 | CHO-M1 cells, Fluo-4 calcium, ACh EC80 antagonist mode; stronger effect = lower value | B-score at 10 µM | 3.4% of 64,000 active | AID 628, 2007;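 active means calcium fluorescence response, raw or row-and-column corrected B-score, differing from the plate sample mean either way at a set confidence level, mostly lower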
M1 ag confirm – rat M1 muscarinic receptor agonists, confirmation, CHO-M1 cells, Fluo-4 calcium, duplicate retest | 19% of 1,700 active | AID 1488, 2009 | Fluo-4 calcium fluorescence, agonist mode; actives lie on both sides | fluorescence change (max-min) at 10 µM | shares compounds with M1 ag;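 active means fluorescence change differs from the solvent-only DMSO control mean at a set confidence level in both duplicate runs; inconclusive means differs from solvent-only control mean in just one of two runs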;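 further: an EC20 dose of acetylcholine follows compound addition during the same imaging run; raw fluorescence intensity difference in instrument units with no normalization to controls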
M4 ag counter – agonist activity at rat M4 receptor, confirmation, counter-screen for M1 allosteric modulator project, cell-based, agonist mode; shares compounds with M1 ag; CHO M4/Gqi5 cells, Fluo-4 calcium fluorescence; actives lie on both sides; fluorescence change (max-min) at 10 µM; 9% of 1,700 active; AID 1741, 2009;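 active means fluorescence change differing from the plate's solvent-only control wells at 99.7% confidence in both duplicates, whether higher or lower; inconclusive means differs from solvent controls in only one of two duplicates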
M1 antag confirm – rat M1 muscarinic receptor antagonists, confirmation, CHO cells, Fluo-4 calcium, duplicate | 43% of 1,700 active | shares compounds with M1 antag | calcium response (max-min fluorescence) at 10 µM | ACh EC80 antagonism; stronger effect = lower value;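 active means calcium response below the same-plate mean of wells given acetylcholine alone at its 80%-effect dose, minus 3 SD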;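 further: raw fluorescence intensity difference in arbitrary instrument units and not normalized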
mGluR4 antag – human mGluR4 response to M1 antagonist hits, M1 allosteric modulator project, cell-based, antagonist mode, secondary assay 1; shares compounds with M1 antag; CHO-mGluR4 calcium flux, Fluo-4 fluorescence, glutamate EC80; stronger effect = lower value; fluorescence response (max-min) at 10 µM; 0.9% of 1,700 active;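 active means fluorescence response below the plate's average for near-maximal glutamate wells, less 3 SD of those wells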;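 further: raw unnormalized fluorescence span taken in the window right after glutamate addition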
D1 mod confirm – D1 receptor positive allosteric modulators, retest, confirmation, cell-based, HEK293 D1, CRE-luciferase, duplicate | shares compounds with D1 allo mod | dopamine EC30 potentiation; stronger effect = higher value | luminescence at 10 µM | 88% of 2,200 active | AID 642, 2007;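 active means luminescence in either of two replicates above the same-plate mean plus 3 SD of the low-dose dopamine control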
D1 ag no DA – D1 receptor agonism without dopamine, confirmation, mechanism study for D1 allosteric modulator project, cell-based, HEK293 D1, CRE-luciferase, secondary assay 1; 0.8% of 1,900 active; shares compounds with D1 allo mod; luminescence at 10 µM; luminescence, no dopamine; stronger effect = higher value; in the data active means luminescence above about 3900
Isoprot counter – counter-screen for D1 modulators: isoproterenol response in HEK293 cells; shares compounds with D1 allo mod; 63% of 2,200 active; HEK293 D1 CRE-luciferase, isoproterenol EC30 counter-screen; calls only at 10 µM;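 active means luminescence in either replicate above plate mean of wells with a partly effective reference agonist dose plus 3 SD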;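 further: isoproterenol raises cAMP through native beta-adrenoceptor Gs so signal bypasses D1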
The depositor's hits bear a star; i = inactive; ? = inconclusive; · = not tested or not shown. Only some compounds are listed: those with a hit (about 7.4% of all), similar ones and a draw of the others. Unless noted, no stated cut-off is given here; in the data, active means inhibition above about 20% (passing the limit was not always enough); inactive means the rest.

SMILES	D1 allo mod	FXIa inh mix	M1 ag	hDAT+cocaine	FXIIa inh mix	M1 antag	M1 ag confirm	M4 ag counter	others
CCOP(=O)(C#CC(C)(C)C)C(O)(c1ccccc1)C(F)(F)F (stereo not drawn)	-0.452	4.9	0.0298	0.757	0.7	-0.363	·	·
CC1(C)COC(Nc2cccc(Cl)c2)=N1	·	·	·	1.09	·	·	·	·
CCOC(=O)C1=C(C)N(C)C2(C)CC1c1ccccc1O2 (stereo not drawn)	-0.873	-6.8	0.859	-0.623	-5.4	-2.39*	·	·	M1 antag confirm=563;mGluR4 antag=209
O=CC(Cl)P(=O)(N1CCCCC1)N1CCCCC1 (stereo not drawn)	·	·	·	-1.25	·	·	·	·
O=C(COc1ccccc1)N1CCN(C2CCCC2)CC1	-0.421	6.6	-0.251	0.756	0.1	-0.881	·	·
COCCn1cc(C(=O)N2CCC3(CC2)OCCO3)c2c3ccccc3n(C)c2c1=O	0.0151	1.1	-1.02	-0.398	9.8	-0.235	·	·
O=C(c1cccn2c(=O)c3ccccc3nc12)N1CCC2(CC1)OCCO2	·	·	·	0.576	·	·	·	·
Cc1cc2c(C(F)(F)F)cc(=O)oc2c2c1NCCC2	1.91	-6.1	205*	-0.594	5.0	-0.524	1315*	1119*
Cn1nc(-c2ccc(OCC(=O)N3CCN(Cc4ccccc4)CC3)cc2)c2ccccc2c1=O	0.752	·	5.4*	-0.0141	·	-2.01*	?	-72.2
CCCS(=O)(=O)N1CCC(C(=O)N2CCC3(CC2)OCCO3)CC1	1.18	4.5	-0.421	-1.37	5.9	-0.325	·	·
O=C(COc1ccc2ccccc2c1)N1CCN(C2CCN(Cc3ccccc3)CC2)CC1	0.814	2.3	-0.884	0.604	-8.1	-2.38*	·	·	M1 antag confirm=530;mGluR4 antag=252
O=C(c1cc(-c2ccccc2)nc2ccccc12)N1CCC2(CC1)OCCO2	1.1	0.3	4.26*	0.00425	4.9	-0.033	-16.5	-41.9
C=CCn1c(O)c(C=Nc2ccc(N(CC)CC)cc2)c(=O)[nH]c1=O	·	16.7	17*	-1.25	-16.5	-0.00932	15.4	17.7
CCN(CC)c1ccc(N=Cc2c(O)n(CCC3=CCCCC3)c(=O)[nH]c2=O)cc1	0.32	4.2	109*	0.603	3.0	-0.648	578*	627*
COCCNC(=O)c1c(NC(=O)c2ccco2)n(Cc2ccccc2)c2nc3ccccc3nc12	4.3*	-16.6	3.56*	0.923	2.5	0.0467	40.4	17.7	D1 mod confirm=10288*;D1 ag no DA=1576;Isoprot counter=i
O=C(CN1C(=O)CN=C(c2ccccc2Cl)c2cc(Cl)ccc21)NCc1ccco1	-1.16	5.5	-0.379	0.444	-14.1	0.285	·	·
CN(C)c1ccc(N=Cc2c(O)n(CCC3=CCCCC3)c(=O)[nH]c2=O)cc1	-0.475	0.5	7.92*	-1	2.1	-1.05	?	12.9
CCCS(=O)(=O)N1CCCC(C(=O)N2CCC3(CC2)OCCO3)C1 (stereo not drawn)	0.221	5.1	1.95*	0.0317	3.4	0.878	-6.59	-10.4
CCCNc1oc(-c2cccc3ccccc23)nc1C#N	0.216	-25.9	-0.665	1.64	1.5	-0.455	·	·
Cc1ccc(C(=O)Nc2ccc(-n3ccnc3P(=O)(O)c3ccccc3)cc2)cc1	·	·	·	0.167	·	·	·	·
Cc1cccc(-n2c(-c3ccco3)nc3ccccc3c2=O)n1	-0.159	7.5	-0.558	1.04	1.1	-0.0479	·	·
COc1cc(CN2CC3CC(C2)c2cccc(=O)n2C3)cc(OC)c1OC (stereo not drawn)	-0.326	6.7	0.285	0.962	-1.0	-1.12	·	·
CN1CCN(CCC(C#N)(c2ccccc2)c2ccccc2)CC1	·	9.0	0.0707	-0.901	6.5	-17*	·	·	M1 antag confirm=16.2*;mGluR4 antag=230
CCN(CC)CCCOC(=O)C(OC(C)C)(c1ccccc1)c1ccccc1	·	·	·	-0.342	·	·	·	·
O=c1[nH]c(=O)n(-c2ccc(F)cc2)c(O)c1C=Nc1ccccc1N1CCCC1	-0.0916	1.8	4.25*	-0.144	2.9	0.0997	-2.11	?
SMILES	D1 allo mod	FXIa inh mix	M1 ag	hDAT+cocaine	FXIIa inh mix	M1 antag	M1 ag confirm	M4 ag counter	others
CC(NCc1ccc(Cl)cc1Cl)C(O)c1ccccc1 (stereo not drawn)	·	·	·	0.574	·	·	·	·
Cn1c2ccccc2c2c(C(=O)N3CCC4(CC3)OCCO4)cn(C3CCCC3)c(=O)c21	-0.0133	3.1	14.4*	0.932	4.3	-0.729	-4.01	-26.4
CCNCC1(c2ccc(OC)c(OC)c2)CCCC1	0.554	-5.3	46.6*	0.388	10.2	-15.4*	-7.68	-26.9
O=c1[nH]c(=O)n(CCC2=CCCCC2)c(O)c1C=NCCN1CCNCC1	-0.734	7.5	0.542	·	1.1	0.199	·	·
CC(=NCCCN1CCOCC1)c1c(O)[nH]c(=O)[nH]c1=O	-0.469	0.6	1.48*	0.915	6.5	0.413	?	-73
O=C1NC(=O)C(CCc2ccncc2)(C2CCCCC2)C(=O)N1	-0.635	8.9	0.018	·	6.2	-4.59*	·	·	M1 antag confirm=550*;mGluR4 antag=185
COc1ccc(CN2CCCCC2c2cccnc2)cc1C (stereo not drawn)	-0.96	0.4	-0.88	-1.13	-6.1	-5.38*	·	·	M1 antag confirm=482*;mGluR4 antag=242

Screening results: PubChem, several laboratories
